Experimental data as given in the supplement of paper PMC10849652.
Of roughly 8,800 targets only a part is listed; those with a hit were picked by preference. About 0.5% of all pairs of compound and target were hits. A number with no mark means an inactive call.

Experiments:
Assay in all cases: log2 fold change, soluble protein after heating vs DMSO (PISA); higher = thermal stabilisation; K562 lysate, 10 uM; active = over 0.2 and 3.5 SD of the protein, either way, in both replicates (recomputed)
[1] = compound: C=CC(=O)N1CCC[C@@H](n2nc(-c3ccc(Oc4ccccc4)cc3)c3c(N)ncnc32)C1 [ibrutinib]
Procedure, shortened: (§1)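 Thermal stability, expressed as log-two fold change relative to solvent controls, is given from duplicates. Crude K562 extract in PBS pH 7.4 with 1 mM MgCl2, at 1 mg/mL protein, was treated with 10 μM compound for 30 min and heated in aliquots for 3 min across 48°C-58°C. After pooling, adjustment to 0.5% NP-40 at 4°C and centrifugation at 21,000xg for 90 min, supernatant protein was measured by TMTpro 16plex LC-MS/MS with channel sums equalised.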

[2] = compound: CC(=O)c1cnc2ccc(-c3cc(Cl)c(O)c(Cl)c3)nc2c1N[C@H]1CC[C@H](CN(C)C)CC1
Procedure, shortened: as §1

[3] = compound: CC(C)(C)Cn1c(N)nc2ccc(-c3[nH]c(C(C)(C)C)nc3-c3ccc(F)cc3)nc21 [ralimetinib]
Procedure, shortened: as §1

[4] = compound: CC(C)(O)CC(=O)NCCn1ccc2ncnc(Nc3ccc(Oc4cccc(C(F)(F)F)c4)c(Cl)c3)c21
Procedure, shortened: as §1

[5] = compound: CC(C)C1=C2N=C(C=C(N2N=C1)NCC3=CC=CC=C3)NCCCCCCN
Procedure, shortened: as §1

[6] = compound: CC1=C(C(CC(=O)N1)C2=CC=C(C=C2)C(F)(F)F)C(=O)NC3=C(C=C4C(=C3)C=NN4)F
Procedure, shortened: as §1

[7] = compound: CC1=C(C2=C(C=C1)C(=O)C3=CC=CC=C3N2CCCN)C
Procedure, shortened: as §1

[8] = compound: CC1=C(C=C(C=C1)NC(=O)C2=CC(=CC=C2)C(C)(C)C#N)NC3=CC4=C(C=C3)N=CN(C4=O)C
Procedure, shortened: as §1

[9] = compound: CC1=C(C=C(C=C1)NC(=O)C2=CC(=CC=C2)N(C)C)NC(=O)C3=CC=C(C=C3)O
Procedure, shortened: as §1

[10] = compound: CC1=CC=C(C=C1)SC2=C3C=C(SC3=CN=C2)C(=O)N
Procedure, shortened: as §1

Sequence of UniProt Q86X10 (Q86X10 whole entry, looked up): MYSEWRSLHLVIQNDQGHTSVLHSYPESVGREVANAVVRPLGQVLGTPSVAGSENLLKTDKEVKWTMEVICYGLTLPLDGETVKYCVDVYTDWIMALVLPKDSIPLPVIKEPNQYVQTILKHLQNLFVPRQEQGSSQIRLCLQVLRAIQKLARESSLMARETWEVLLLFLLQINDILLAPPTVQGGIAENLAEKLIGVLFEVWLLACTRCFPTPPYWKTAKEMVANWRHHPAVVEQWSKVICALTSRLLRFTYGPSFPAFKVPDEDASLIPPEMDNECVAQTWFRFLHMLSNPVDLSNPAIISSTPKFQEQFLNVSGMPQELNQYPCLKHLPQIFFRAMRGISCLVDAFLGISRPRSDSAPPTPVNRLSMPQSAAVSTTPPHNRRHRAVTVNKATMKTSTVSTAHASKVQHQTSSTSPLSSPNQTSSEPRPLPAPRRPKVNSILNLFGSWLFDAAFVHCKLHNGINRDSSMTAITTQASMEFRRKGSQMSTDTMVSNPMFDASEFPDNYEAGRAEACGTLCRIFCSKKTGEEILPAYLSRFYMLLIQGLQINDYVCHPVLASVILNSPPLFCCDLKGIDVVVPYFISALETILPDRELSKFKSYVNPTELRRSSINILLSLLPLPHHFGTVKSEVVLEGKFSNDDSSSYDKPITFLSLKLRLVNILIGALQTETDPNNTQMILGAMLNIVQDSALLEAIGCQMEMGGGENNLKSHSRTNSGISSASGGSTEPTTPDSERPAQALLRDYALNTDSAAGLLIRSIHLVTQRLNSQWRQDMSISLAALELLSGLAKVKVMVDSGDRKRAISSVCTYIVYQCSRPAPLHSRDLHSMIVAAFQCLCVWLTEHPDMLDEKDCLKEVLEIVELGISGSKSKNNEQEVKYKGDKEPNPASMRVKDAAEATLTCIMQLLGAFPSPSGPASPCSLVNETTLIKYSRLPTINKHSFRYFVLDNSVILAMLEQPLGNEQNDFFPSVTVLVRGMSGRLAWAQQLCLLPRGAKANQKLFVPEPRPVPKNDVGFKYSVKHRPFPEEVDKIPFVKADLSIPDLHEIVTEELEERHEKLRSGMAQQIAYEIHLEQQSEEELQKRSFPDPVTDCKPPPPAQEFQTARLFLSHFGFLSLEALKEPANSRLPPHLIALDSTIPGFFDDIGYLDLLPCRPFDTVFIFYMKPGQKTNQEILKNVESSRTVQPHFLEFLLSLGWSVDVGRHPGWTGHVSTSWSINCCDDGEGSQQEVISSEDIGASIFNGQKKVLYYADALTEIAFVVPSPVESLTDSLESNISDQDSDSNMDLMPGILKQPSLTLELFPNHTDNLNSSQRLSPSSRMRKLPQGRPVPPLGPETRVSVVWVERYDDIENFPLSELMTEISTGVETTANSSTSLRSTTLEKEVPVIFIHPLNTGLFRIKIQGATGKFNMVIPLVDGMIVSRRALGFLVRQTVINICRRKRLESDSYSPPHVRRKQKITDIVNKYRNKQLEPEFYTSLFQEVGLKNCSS
Sequence of UniProt P04049 (P04049 whole entry, looked up): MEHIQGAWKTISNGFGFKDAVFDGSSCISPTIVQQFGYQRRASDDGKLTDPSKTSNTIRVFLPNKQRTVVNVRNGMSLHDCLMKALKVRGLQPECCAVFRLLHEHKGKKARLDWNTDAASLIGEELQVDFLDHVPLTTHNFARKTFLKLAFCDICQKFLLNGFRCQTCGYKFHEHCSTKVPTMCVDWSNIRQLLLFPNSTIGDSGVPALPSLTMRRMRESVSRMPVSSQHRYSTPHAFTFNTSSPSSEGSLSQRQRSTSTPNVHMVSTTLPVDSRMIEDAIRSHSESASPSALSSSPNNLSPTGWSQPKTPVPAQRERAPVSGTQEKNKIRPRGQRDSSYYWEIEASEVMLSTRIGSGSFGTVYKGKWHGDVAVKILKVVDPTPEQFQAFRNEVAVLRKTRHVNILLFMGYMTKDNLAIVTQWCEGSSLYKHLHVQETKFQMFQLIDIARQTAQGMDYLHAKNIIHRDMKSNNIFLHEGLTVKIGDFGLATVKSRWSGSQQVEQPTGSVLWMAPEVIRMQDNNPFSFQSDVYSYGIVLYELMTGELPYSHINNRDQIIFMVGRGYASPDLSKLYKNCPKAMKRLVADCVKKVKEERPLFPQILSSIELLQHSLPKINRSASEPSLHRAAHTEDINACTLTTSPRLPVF
Sequence of UniProt Q9UKL0 (Q9UKL0 whole entry, looked up): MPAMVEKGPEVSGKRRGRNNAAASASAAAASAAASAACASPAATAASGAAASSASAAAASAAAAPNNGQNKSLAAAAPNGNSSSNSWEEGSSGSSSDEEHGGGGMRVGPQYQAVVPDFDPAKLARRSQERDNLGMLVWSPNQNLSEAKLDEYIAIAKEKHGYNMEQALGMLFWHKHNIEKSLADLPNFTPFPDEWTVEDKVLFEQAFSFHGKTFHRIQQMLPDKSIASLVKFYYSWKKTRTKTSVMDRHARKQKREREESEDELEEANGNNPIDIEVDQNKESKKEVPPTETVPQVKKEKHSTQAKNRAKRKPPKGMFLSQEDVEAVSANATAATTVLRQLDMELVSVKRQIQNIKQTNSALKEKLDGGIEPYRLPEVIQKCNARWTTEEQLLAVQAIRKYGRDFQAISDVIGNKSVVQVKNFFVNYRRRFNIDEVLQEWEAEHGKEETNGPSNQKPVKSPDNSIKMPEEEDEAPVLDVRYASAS
Sequence of UniProt P23921 (P23921 whole entry, looked up): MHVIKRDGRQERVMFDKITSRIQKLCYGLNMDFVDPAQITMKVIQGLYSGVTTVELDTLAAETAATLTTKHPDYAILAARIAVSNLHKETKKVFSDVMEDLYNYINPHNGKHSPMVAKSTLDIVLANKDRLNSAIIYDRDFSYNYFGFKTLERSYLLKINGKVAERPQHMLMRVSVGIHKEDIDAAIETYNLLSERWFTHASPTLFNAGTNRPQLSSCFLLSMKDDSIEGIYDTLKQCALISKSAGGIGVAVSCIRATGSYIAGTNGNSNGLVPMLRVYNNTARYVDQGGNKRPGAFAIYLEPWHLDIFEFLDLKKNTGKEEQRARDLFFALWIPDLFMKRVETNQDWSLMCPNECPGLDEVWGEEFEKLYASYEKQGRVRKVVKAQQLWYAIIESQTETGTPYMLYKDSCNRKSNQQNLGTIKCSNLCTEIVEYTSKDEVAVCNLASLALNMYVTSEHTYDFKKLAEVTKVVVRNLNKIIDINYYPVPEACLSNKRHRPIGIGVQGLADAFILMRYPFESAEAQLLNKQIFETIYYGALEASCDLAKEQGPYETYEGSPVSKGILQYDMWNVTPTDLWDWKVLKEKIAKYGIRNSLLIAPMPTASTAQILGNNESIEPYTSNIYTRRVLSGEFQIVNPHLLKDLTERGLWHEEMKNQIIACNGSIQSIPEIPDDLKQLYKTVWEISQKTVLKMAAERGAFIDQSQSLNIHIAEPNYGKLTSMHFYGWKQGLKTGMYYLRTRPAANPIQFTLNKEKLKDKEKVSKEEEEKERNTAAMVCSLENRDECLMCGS
Sequence of UniProt O43502 (O43502 whole entry, looked up): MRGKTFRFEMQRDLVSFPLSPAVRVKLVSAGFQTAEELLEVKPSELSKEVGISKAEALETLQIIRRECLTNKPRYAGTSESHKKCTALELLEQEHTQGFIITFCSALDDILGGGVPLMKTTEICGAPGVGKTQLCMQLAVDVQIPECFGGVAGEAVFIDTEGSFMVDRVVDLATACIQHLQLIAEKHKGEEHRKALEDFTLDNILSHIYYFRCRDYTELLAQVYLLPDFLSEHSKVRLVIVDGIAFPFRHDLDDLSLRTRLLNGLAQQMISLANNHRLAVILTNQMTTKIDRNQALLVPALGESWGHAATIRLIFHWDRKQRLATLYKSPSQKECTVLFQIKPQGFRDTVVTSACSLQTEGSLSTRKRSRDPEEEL
Sequence of UniProt O75150 (O75150 whole entry, looked up): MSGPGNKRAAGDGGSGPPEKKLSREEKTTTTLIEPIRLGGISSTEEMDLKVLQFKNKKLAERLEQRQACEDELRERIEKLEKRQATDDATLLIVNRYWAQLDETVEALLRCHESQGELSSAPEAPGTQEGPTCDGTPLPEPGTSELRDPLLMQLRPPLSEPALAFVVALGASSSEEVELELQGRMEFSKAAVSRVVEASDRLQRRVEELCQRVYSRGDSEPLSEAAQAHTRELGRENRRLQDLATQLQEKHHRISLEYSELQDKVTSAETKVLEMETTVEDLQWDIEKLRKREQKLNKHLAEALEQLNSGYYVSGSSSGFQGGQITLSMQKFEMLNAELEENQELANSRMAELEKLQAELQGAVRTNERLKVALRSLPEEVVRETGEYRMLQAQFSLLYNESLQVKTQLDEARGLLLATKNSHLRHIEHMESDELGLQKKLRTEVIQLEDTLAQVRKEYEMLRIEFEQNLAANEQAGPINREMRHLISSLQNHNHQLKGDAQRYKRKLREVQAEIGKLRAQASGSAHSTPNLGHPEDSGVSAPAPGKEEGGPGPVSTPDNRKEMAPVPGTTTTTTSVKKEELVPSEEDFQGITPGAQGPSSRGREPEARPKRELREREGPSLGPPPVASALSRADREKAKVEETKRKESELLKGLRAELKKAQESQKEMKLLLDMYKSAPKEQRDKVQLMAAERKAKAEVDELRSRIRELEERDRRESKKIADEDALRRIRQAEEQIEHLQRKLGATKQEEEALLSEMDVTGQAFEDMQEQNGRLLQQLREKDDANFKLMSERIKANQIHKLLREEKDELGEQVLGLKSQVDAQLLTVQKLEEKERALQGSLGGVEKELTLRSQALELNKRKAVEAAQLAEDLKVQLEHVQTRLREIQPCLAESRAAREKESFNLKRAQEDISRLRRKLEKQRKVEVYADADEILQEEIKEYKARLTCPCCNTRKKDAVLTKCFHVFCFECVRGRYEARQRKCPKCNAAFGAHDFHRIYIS
Sequence of UniProt Q9Y6B6 (Q9Y6B6 whole entry, looked up): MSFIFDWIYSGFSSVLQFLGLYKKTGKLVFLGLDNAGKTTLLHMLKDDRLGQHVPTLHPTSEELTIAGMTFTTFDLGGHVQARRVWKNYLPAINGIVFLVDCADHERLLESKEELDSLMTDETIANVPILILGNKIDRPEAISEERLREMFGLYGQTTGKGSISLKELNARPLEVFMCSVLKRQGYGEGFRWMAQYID

Target	log2 fold change [1]	log2 fold change [2]	log2 fold change [3]	log2 fold change [4]	log2 fold change [5]	log2 fold change [6]	log2 fold change [7]	log2 fold change [8]	log2 fold change [9]	log2 fold change [10]
RASA3 (UniProt Q14644)	0	-0.031	-0.012	-0.054	0.02	-0.048	0.031	-0.026	-0.018	-0.078
RNF40 (UniProt O75150)	0.048	-0.014	0.033	-0.015	-0.023	0.007	-0.01	-0.001	-0.006	0.004
RRM1 (UniProt P23921)	0.025	0	0.005	-0.01	0.022	0	-0.033	-0.009	0.024	0.016
RTN4IP1 (UniProt Q8WWV3)	0.073	0.02	0.012	0.028	-0.042	-0.398 (active)	-0.011	-0.008	-0.015	-0.033
RAD51C (UniProt O43502)	-0.015	0.055	0.044	0.009	0.067	-0.015	-0.039	0	-0.037	-0.051
RANBP2 (UniProt P49792)	0.001	-0.01	0.018	-0.009	-0.01	0.011	0.007	0	0.018	-0.001
RCOR1 (UniProt Q9UKL0)	0.016	-0.001	0.023	-0.028	0.264	0	0.013	-0.049	0.02	0.021
RAF1 isoform 2 (UniProt P04049)	-0.046	0.047	0.054	0.004	0.065	0.092	-0.055	0.359 (active)	0	0.027
SAR1B (UniProt Q9Y6B6)	0.02	-0.094	0.045	-0.032	0.093	0.154	-0.018	0.026	-0.065	0.077
RPS9 (UniProt P46781)	-0.02	0.015	0.016	0.026	-0.007	-0.038	-0.095	-0.048	0.006	0.043
SCO2 (UniProt O43819)	-0.021	-0.065	-0.02	-0.142	0	-0.258	-0.009	0.017	0.01	-0.117
RALGAPB (UniProt Q86X10)	0.066	-0.002	0.033	-0.038	0.003	-0.048	0.029	0.065	0.032	0.01
RANBP6 (UniProt O60518)	-0.034	-0.05	0.025	-0.066	-0.034	-0.005	-0.017	-0.009	0.026	0.009
RBMX (UniProt P38159)	-0.034	-0.132	0.004	0.032	-0.029	-0.017	0.035	-0.016	-0.016	-0.006
RAPGEF2, A0A2R8YGD3	-0.059	0.007	0.008	-0.037	0.008	0.054	-0.07	0.025	-0.025	0.023
